An excerpt weighted towards active compounds, which were near 19% of everything screened.
Pf growth 96h = P. falciparum growth inhibition at 96 hours | AID 504834 | 6.9% of 320,000 active | P. falciparum luciferase reporter growth, 96 h | Potency, µM (top dose mostly 28.7 µM), inactives show top-dose activity change, negative = inhibition, hits mostly inhibitors; further: potency means the concentration at half of the fitted maximal effect; on the % scale 0 is the no-effect control and ±100 the full control effect
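Cell-based qHTS: luciferase-tagged P. falciparum in erythrocytes (2% hematocrit, 0.05% parasitemia final) incubated with compounds for 96 hours, 37 C, 5% CO2; luciferase detection reagent then added and luminescence measured.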
Shiga toxin inh = Shiga toxin inhibition; Vero cells, Shiga toxin protein synthesis inhibition reporter; inhibition, % at 38.7 µM; 9.2% of 290,000 active; in the data active means inhibition mostly above about 28%, no sharp cut-off; inactive means mostly below about 43%; further: 0% is about no effect
SARS PLpro yeast = SARS-CoV PLP inhibition in yeast. AID 485353. S. cerevisiae expressing SARS-CoV PLpro, growth rescue. Potency, µM (titrated, usually from 32.9 µM), without a hit: at the top dose activity, positive = growth rescue, actives largely listed as activators. 0.19% of 330,000 active; calls by dose curve; further: potency means the concentration at half of the fitted maximal effect; 0% is about no effect; nearly all actives have a fitted effect of over 55% in size
CHX counter = counter-screen for Shiga toxin inhibitors: cycloheximide protein synthesis inhibition. cell reporter, cycloheximide protein synthesis inhibition counterscreen. max response, %. 12% of 300,000 active; in the data active means max response mostly above about 13%, no sharp cut-off; inactive means mostly below about 14%; further: read at 38.3 µM for the half of the compounds with a filed dose; 0% is about no effect
Pf growth 48h = inhibits P. falciparum growth in the first generation, 48 h; P. falciparum luciferase growth in erythrocytes, 48 h; Potency, µM (series often up to 28.7 µM), without a hit: at the top dose activity change, negative = inhibition, hits mostly inhibitors; 5.9% of 310,000 active; AID 504832; further: potency means the concentration at half of the fitted maximal effect; on the % scale 0 is the no-effect control and ±100 the full control effect
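Compounds are pin-transferred into medium, infected erythrocytes (2% hematocrit, 0.1% parasitemia final) are added, and plates sit one parasite generation at 37 C in 5% CO2. Detection reagent is then added and luminescence measured.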
AMA1-RON2 inh = disrupts binding of P. falciparum AMA1 to RON2; AlphaScreen AMA1-biotinylated RON2 peptide binding; Potency, µM (doses to about 58.2 µM), inactives show top-dose activity change, negative = inhibition, most hits filed as inhibitors; 0.2% of 360,000 active; AID 720542;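 further: potency means the concentration at half of the fitted maximal effect; 0% = vehicle wells and -100% = peptide control; nearly all actives have a fitted effect of over 45% in size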
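AMA1 (3D7) with his tag at 25 nM final met compounds first, then biotinylated RON2 peptide at 25 nM; detection used donor plus acceptor beads, 10 µg/mL apiece, read by AlphaScreen after 30 min at room temperature.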
* marks the source's active call; other numbers are inactive results; ? = inconclusive; · = not tested or not shown; [ ] = remark or other dose. Unless noted, the call rests on the fitted dose curve; in most records, active means well fitted curve in the direction sought with a large enough effect; inconclusive means small, poorly fitted or top-dose-only effect, or another doubt; inactive means no such curve, though single readings can be large; an effect the other way counts as inactive or inconclusive.

SMILES | Pf growth 96h | Shiga toxin inh | SARS PLpro yeast | CHX counter | Pf growth 48h | AMA1-RON2 inh
Cc1cc2cc(CN(Cc3ccc4c(c3)OCO4)Cc3nnnn3C3CCCC3)c(=O)[nH]c2cc1C | 51.8% | -11.5 | 6.1% | -4.6 | ? | -1.6%
Cc1cc2c(s1)c1cnn(Cc3cccc(Cn4ncc5c6sc(C)cc6n(C)c5c4=O)c3F)c(=O)c1n2C | · | -1.3 | · | -4.2 | · | ·
CO[C@H]1C[C@@H]2CC[C@@H](C)[C@@](O)(O2)C(=O)C(=O)N2CCCC[C@H]2C(=O)O[C@H]([C@H](C)C[C@@H]2CC[C@@H](O)[C@H](OC)C2)CC(=O)[C@H](C)C=C(C)[C@@H](O)[C@@H](OC)C(=O)[C@H](C)C[C@H](C)C=CC=CC=C1C | 0.928µM* | 2.7 | -10.5% | 6.1 | 5.22µM* | ·
COc1cccc(NC(=O)CCNC(=O)N2CC(=O)Nc3ccccc32)c1 | ? | -0.3 | 2.9% | -1.1 | 6.3% | 6.8%
Cc1ccc(/C=N/Nc2nc(C)cc(C)n2)cc1 | 12.2% | 56.7* | -0.2% | 14.3* | 9.3% | 81.4%
C=CCOC(=O)c1sc(NC(=O)c2ccco2)nc1C | 5.2% | 127.9* | -3.1% | 27.9* | 176.0% | -17.4%
Cc1ccc(NC(=O)CC2NCCNC2=O)cc1 (stereo not drawn) | 26.6% | 17.5 | -0.3% | 10.5* | 22.6% | 36.1%
CC(C)(C)C(=O)Nc1cccc(-c2nc3ccccc3[nH]2)c1 | · | -5.7 | -6.6% | 4.0 | -1.0% | -2.6%
O=C(Nc1nc(-c2ccc(Cl)s2)cs1)c1ccco1 | 60.4% | 80.9* | -3.1% | 56.5* | 40.5% | -9.0%
CCCCCCOC(=O)c1ccccc1NC(=O)/C=C/C(=O)O | -20.2% | 116.9* | -15.5% | 51.3* | -7.4% | 17.6%
COc1ccc(NC(=O)NC(=O)c2ccccc2)cc1 | 132.9% | · | -1.6% | 25.0* | 283.1% | 1.5%
Cc1ccc(C2Nc3ccccc3-c3nc4ccccc4n32)o1 (stereo not drawn) | 290.2% | 66.8* | -35.3% | 53.7* | 216.3% | 44.7%
O=c1nc(Nc2ccccc2)oc2ccccc12 | 88.4% | 53.4* | -7.3% | 38.3* | 73.1% | -15.4%
Cn1ncc(N=Cc2ccc([N+](=O)[O-])cc2)c1C(=O)N1CCOCC1 | · | -4.5 | -7.2% | -2.3 | 3.1% | -0.8%
CC(C)Cc1nc2ccccc2[nH]1 | 5.5% | -7.0 | 1.5% | -2.9 | 0.0% | -10.7%
Cn1c(CNC(=O)c2cccs2)nnc1SCC(=O)Nc1ccc(Cl)cc1 | ? | 4.7 | 19.1% | -2.2 | 11.7µM* | 8.8%
Clc1ccc(-c2cnc(Oc3ccccc3)nc2)cc1 | 95.3% | 162.8* | 7.1% | 73.6* | 217.9% | 49.3%
CCCC(=O)Nc1nc(C)c(-c2csc(Nc3cc(OC)ccc3OC)n2)s1 | ? | -7.2 | 2.7% | 0.3 | ? | 28.6%
Cc1nnc(NC(=O)CC23CC4CC(CC(C4)C2)C3)s1 | 7.2% | 24.9 | 5.7% | 1.1 | 8.8% | -0.4%
COc1ccc(C2C(=O)c3ccccc3C2=Nc2ccc(Br)cc2)cc1 (stereo not drawn) | ? | 11.4 | 7.7% | -3.8 | 50.0% | -19.1%
C=CCn1c(COc2cc(C)ccc2C(C)C)nnc1SCC(=O)c1c(N)n(C)c(=O)n(C)c1=O | ? | -11.8 | -11.1% | -4.2 | -15.2% | 2.1%
Cc1ccc(S(=O)(=O)Nc2ccccc2C(=O)N2CCCCCC2)cc1 | ? | 1.3 | -0.1% | -2.7 | 27.2% | -2.5%
COc1ccc(NC(=O)CSc2nnnn2C)cc1 | ? | 19.0 | 0.6% | -2.4 | 14.1% | -0.2%
CSc1nc(-c2ccccc2)nn1S(=O)(=O)c1ccccc1 | 17.2% | 35.3 | -4.3% | 17.5* | 27.4% | -0.7%
COc1ccc(NS(=O)(=O)c2ccc(N3CCOCC3)c(NC(=O)c3ccccc3Cl)c2)cc1 | 0.0% | 14.1 | 11.8% | 4.6 | 10.4µM* | 9.0%
c1ccc(Cn2nnc3c(NCC4CCCO4)ncnc32)cc1 (stereo not drawn) | 11.7µM* | 55.6 | 1.8% | 9.2 | 42.4% | 2.8%
COc1ccc(C(=O)COC(=O)c2ccccn2)c(OC)c1 | · | · | -5.7% | · | · | 22.4%
CCn1c(CSc2ncccn2)nnc1SCC(=O)N1CCc2ccccc21 | 4.65µM* | -2.6 | 5.0% | -1.8 | ? | 2.3%
CCOc1ccc(CCNC(=O)c2cc([N+](=O)[O-])ccc2N2CCOCC2)cc1OCC | ? | 9.6 | -0.6% | -2.0 | ? | 5.0%
Cc1cc(C(=O)N/N=C2\CC(=O)CC(C)(C)C2)c(C)n1-c1ccc(F)cc1 | ? | 25.8 | 14.1% | 1.0 | ? | 8.7%[11.6 µM]

Screens from PubChem.
